According to PubChem BioAssay (Tox21):
Records with an inconclusive call do not appear. The source made the active and inactive calls. Unless noted, calls come from the whole dose curve.

Legend:
[1] = Nuclear factor erythroid 2-related factor 2/antioxidant responsive element (Nrf2/ARE) small molecule agonists: qHTS cell viability counter screen in human keratinocytes (AID 1919968; active = well fitted curve in the direction sought with a large enough effect in the repeat runs; an effect the other way counts as inactive or inconclusive; note: nearly all actives have a fitted effect of over 55% in size)
Outline: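 Cytotoxicity was multiplexed with the Nrf2/ARE luciferase assay in the same wells. Stably transfected HaCaT keratinocytes were treated with test compounds for 23 h at 37 C. Cell viability was then measured by CellTiter-Fluor fluorescence.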

[2] = Nuclear factor erythroid 2-related factor 2/antioxidant responsive element (Nrf2/ARE) small molecule agonists: luciferase reporter gene qHTS assay in human keratinocytes (AID 1919969); note: nearly all actives have a fitted effect of over 35% in size
[3] = target: Gonadotropin-releasing hormone receptor (Homo sapiens) (UniProt P30968); experiment: Human gonadotropin-releasing hormone receptor (GnRHR) small molecule agonists, calcium flux assay in GnRHR-HEK293 cells (AID 1920063); note: nearly all actives have a fitted effect of over 35% in size
Gonadotropin-releasing hormone receptor (Homo sapiens), sequence (P30968 whole entry, looked up): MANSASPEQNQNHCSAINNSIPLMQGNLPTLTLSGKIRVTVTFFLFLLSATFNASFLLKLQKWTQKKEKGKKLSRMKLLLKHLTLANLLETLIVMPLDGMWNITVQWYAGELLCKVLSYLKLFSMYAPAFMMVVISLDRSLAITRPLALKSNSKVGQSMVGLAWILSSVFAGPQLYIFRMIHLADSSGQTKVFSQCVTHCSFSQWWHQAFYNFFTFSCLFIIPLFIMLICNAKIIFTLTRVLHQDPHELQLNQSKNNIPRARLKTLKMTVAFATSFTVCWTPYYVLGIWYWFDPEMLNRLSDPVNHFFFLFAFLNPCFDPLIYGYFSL
Outline: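 Agonist activity was measured as intracellular calcium flux in HEK293 cells engineered to stably express human GnRHR. After dye loading for 1 hour at 37 C, compounds in DMSO were added and fluorescence was followed for 3 minutes.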

[4] = target: KiSS-1 receptor (Homo sapiens) (UniProt Q969F8); experiment: Human kisspeptin (KISS1R) small molecule agonists, calcium flux assay in KISS1R-HEK293 cells (AID 1920064; active = well fitted curve in the direction sought with a large enough effect in the repeat runs; an effect the other way counts as inactive or inconclusive)
KiSS-1 receptor (Homo sapiens), sequence (Q969F8 whole entry, looked up): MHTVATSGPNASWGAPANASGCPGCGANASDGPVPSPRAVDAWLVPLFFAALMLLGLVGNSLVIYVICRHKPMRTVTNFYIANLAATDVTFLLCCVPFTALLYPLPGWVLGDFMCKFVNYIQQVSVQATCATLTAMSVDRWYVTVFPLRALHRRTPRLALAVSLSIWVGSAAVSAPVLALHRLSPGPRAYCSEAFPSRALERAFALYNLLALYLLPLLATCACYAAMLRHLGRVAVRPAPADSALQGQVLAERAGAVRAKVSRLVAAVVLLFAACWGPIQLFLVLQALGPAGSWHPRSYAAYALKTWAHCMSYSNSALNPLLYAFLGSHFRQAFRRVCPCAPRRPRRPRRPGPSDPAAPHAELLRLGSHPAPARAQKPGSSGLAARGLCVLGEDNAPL
Outline: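 Agonist activity is monitored as intracellular calcium rise in engineered HEK293 cells carrying human KISS1R. Cells are dye-loaded for 1 h at 37 C before compound addition, and fluorescence is recorded for 3 min.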

[5] = G protein-coupled receptor (GPCR) small molecule agonists, calcium flux assay: HEK293 wild type cell line counter screen (AID 1920065)
Outline: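 Seed cells, incubate 18 h (37 C, 5% CO2); add calcium dye, 1 h at 37 C; pin-transfer compounds, ATP control or DMSO; read fluorescence 480/540 nm each second for 3 min.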

[6] = p53 small molecule agonists, cell-based qHTS assay with human liver microsomes (AID 1963577);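 note: p53 response element beta-lactamase reporter cells with liver microsomes plus NADPH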
Outline: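 In this qHTS, p53 response-element beta-lactamase cells receive test compound together with a microsome/NADPH activating system (0.5 mg/mL final each) and are incubated 16 h at 37 C before LiveBLAzer fluorescence detection.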

[7] = p53 small molecule agonists, cell-based qHTS assay with rat liver microsomes: qHTS cell viability counter screen (AID 1963580); note: nearly all actives have a fitted effect of over 45% in size
Outline: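 Counter screen for cytotoxicity under metabolic activation: rat liver microsomes and NADPH, 0.5 mg/mL final each, added with compounds to p53RE-bla HCT-116 cells; 16 h at 37 C, then ATP luminescence read.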

[8] = p53 small molecule agonists, cell-based qHTS assay: qHTS cell viability counter screen (AID 1963581); note: nearly all actives have a fitted effect of over 45% in size
Outline: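 Viability was counter-screened in parallel with the p53 agonist reporter by measuring intracellular ATP luminescence in the same HCT-116 p53RE-bla wells after 16 h compound treatment at 37 C.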

[9] = p53 small molecule agonists, cell-based qHTS assay (AID 1963582; active = well fitted activation curve with a large enough effect in the signal ratio in the repeat runs, not every such curve was filed as active; the % refers to the signal ratio)
Outline: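 Cells carrying a p53-responsive bla reporter are treated with test compounds for 16 h at 37 C; beta-lactamase activity is then detected with LiveBLAzer B/G FRET substrate after 2 h at room temperature.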

[10] = target: 5-hydroxytryptamine receptor 2A (Homo sapiens) (UniProt P28223); experiment: 5-hydroxytryptamine receptor 2A (HTR2A) small molecule antagonists, cell-based qHTS assay (AID 1963586); note: nearly all actives have a fitted effect of over 45% in size
5-hydroxytryptamine receptor 2A (Homo sapiens), sequence (P28223 whole entry, looked up): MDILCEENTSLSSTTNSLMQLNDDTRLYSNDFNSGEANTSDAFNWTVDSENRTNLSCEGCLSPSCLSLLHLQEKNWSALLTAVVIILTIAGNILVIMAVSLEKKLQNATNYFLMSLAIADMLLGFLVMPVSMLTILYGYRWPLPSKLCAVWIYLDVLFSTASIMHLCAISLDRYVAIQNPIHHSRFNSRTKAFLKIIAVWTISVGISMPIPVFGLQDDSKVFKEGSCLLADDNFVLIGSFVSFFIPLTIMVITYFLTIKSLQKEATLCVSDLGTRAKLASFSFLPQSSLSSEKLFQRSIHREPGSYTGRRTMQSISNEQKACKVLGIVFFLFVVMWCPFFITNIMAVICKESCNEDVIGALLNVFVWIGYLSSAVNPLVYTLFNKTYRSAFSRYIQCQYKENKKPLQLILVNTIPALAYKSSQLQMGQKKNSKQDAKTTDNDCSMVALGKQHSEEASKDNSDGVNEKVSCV
Outline: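 CHO cells stably expressing human HTR2A were plated for 18 h at 37 C, then loaded with calcium dye for 1 h. Compounds were preincubated 5 min at room temperature before DOI (4 nM solution) was added. Kinetic fluorescence was read for 3 min.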

[11] = target: 5-hydroxytryptamine receptor 2A (Homo sapiens) (UniProt P28223); experiment: 5-hydroxytryptamine receptor 2A (HTR2A) small molecule agonists, cell-based qHTS assay (AID 1963587); note: nearly all actives have a fitted effect of over 30% in size
Outline: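 HTR2A-CHO cells, plated 18 h at 37 C/5% CO2, dye-loaded 1 h at 37 C; compounds in DMSO added by pin tool (agonist mode). Intracellular calcium flux read as kinetic fluorescence on FDSS over 2 min at 1 s intervals.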

[12] = target: Muscarinic acetylcholine receptor M1 (Homo sapiens) (UniProt P11229); experiment: Cholinergic receptor muscarinic 1 (CHRM1) small molecule agonists, cell-based qHTS assay (AID 1963589); note: nearly all actives have a fitted effect of over 35% in size
Muscarinic acetylcholine receptor M1 (Homo sapiens), sequence (P11229 whole entry, looked up): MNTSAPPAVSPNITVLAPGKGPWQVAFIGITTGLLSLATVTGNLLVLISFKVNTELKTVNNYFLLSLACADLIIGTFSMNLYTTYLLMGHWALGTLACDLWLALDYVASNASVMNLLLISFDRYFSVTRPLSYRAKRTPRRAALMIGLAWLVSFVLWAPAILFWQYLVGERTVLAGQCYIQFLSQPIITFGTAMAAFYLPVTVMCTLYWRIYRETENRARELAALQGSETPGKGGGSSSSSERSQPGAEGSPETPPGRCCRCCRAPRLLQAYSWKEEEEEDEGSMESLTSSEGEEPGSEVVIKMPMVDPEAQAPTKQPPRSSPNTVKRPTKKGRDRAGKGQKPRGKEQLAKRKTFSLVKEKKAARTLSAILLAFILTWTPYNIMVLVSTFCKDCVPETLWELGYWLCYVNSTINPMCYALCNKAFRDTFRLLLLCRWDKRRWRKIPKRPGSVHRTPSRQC
Outline: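 Cells were plated and incubated 18 h at 37 C/5% CO2, loaded with calcium dye for 1 h at 37 C, then treated with compounds in DMSO. Fluorescence was recorded kinetically at 1 sec intervals.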

[13] = cAMP Responsive Elements (CRE) small molecule agonists, cell-based qHTS assay (AID 1963590)
Outline: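 Cells carrying a CRE-driven beta-lactamase reporter (HEK 293T) are seeded, incubated overnight (18 h), and treated with test compounds for 3 h at 37 C; reporter activity is then detected with a FRET substrate after 2 h at room temperature.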

[14] = cAMP Responsive Elements (CRE) small molecule antagonists, cell-based qHTS assay (AID 1963591; active = well fitted inhibition curve with a large enough effect in the signal ratio in the repeat runs, not every such curve was filed as active; the % refers to the signal ratio)
Outline: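 Cells (CRE-bla HEK 293T, DMEM with 10% dialyzed FBS and 25 mM HEPES) are seeded and incubated 18 h. Compounds are added with NKH477 agonist at 0.25 uM final for 3 h, then FRET substrate for 2 h.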

[15] = target: Beta-2 adrenergic receptor (Homo sapiens) (UniProt P07550); experiment: Adrenergic beta2 receptor (ADRB2) small molecule antagonists, cell-based qHTS assay (AID 1963592); note: series mostly up to about 92 µM; nearly all actives have a fitted effect of over 50% in size
Beta-2 adrenergic receptor (Homo sapiens), sequence (P07550 whole entry, looked up): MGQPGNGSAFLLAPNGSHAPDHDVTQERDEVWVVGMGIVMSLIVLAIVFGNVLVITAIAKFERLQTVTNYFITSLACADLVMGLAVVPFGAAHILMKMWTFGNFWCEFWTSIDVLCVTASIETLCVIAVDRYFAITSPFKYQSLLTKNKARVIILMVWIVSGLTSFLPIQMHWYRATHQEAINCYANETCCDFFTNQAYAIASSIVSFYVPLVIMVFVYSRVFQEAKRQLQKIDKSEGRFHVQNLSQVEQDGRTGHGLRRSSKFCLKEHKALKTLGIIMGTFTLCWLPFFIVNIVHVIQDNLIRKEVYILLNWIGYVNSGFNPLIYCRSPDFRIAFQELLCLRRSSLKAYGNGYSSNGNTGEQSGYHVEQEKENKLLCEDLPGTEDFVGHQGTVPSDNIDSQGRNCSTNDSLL
Outline: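 Assay format: CHO-ADRB2 cells, 18-20hr seeding at 37C/5% CO2, then compound plus 1nM isoproterenol agonist mix for 0.5hr RT. Homogeneous time-resolved fluorescence cAMP detection after 1hr, expressed as 665/615 nm ratio.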

[16] = target: D(2) dopamine receptor (Homo sapiens) (UniProt P14416); experiment: Dopamine D2 receptor (DRD2) small molecule agonists, cell-based qHTS assay (AID 1963594); note: nearly all actives have a fitted effect of over 35% in size
D(2) dopamine receptor (Homo sapiens), sequence (P14416 whole entry, looked up): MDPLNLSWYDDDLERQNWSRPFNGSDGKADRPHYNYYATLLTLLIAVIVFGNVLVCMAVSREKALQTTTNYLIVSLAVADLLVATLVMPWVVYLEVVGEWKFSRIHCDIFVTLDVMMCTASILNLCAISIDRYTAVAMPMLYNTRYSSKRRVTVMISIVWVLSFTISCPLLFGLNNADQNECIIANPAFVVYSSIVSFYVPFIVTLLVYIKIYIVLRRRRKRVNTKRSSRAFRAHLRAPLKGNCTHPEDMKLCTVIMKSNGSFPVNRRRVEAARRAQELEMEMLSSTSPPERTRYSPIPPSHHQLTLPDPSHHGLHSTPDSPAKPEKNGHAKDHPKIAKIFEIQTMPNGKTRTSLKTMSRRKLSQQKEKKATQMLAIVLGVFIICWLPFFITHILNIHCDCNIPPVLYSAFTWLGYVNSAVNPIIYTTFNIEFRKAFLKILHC
Outline: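 HEK293 cells stably expressing DRD2 were cultured 24 h at 37 C, then given Ro20-1724 (0.1 mM final) and compounds for 10 min at room temperature. NKH477 (200nM) was then added for 30 min. cAMP was read by HTRF.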

[17] = target: D(2) dopamine receptor (Homo sapiens) (UniProt P14416); experiment: Dopamine D2 receptor (DRD2) small molecule antagonists, cell-based qHTS assay (AID 1963595; active = well fitted inhibition curve with a large enough effect in the signal ratio in the repeat runs, with a control signal flat; the % refers to the signal ratio)
Outline: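 Antagonist mode in DRD2-HEK293 cells: after compound addition with 0.1 mM Ro20-1724, cells received quinpirole (12 nM) and NKH477 (200 nM) for 30 min at room temperature; HTRF cAMP read after 1 h detection.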

[18] = target: Muscarinic acetylcholine receptor M1 (Homo sapiens) (UniProt P11229); experiment: Cholinergic receptor muscarinic 1 (CHRM1) small molecule antagonists, cell-based qHTS assay (AID 1963588); note: nearly all actives have a fitted effect of over 40% in size
Outline: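 Compounds were tested at 15 concentrations in three independent runs. Dye-loaded CHRM1-CHO cells were exposed 5 min at room temperature before stimulation by acetylcholine added at 50nM. Intracellular calcium was read kinetically on FDSS for 3 min.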

[19] = target: Beta-2 adrenergic receptor (Homo sapiens) (UniProt P07550); experiment: Adrenergic beta2 receptor (ADRB2) small molecule agonists, cell-based qHTS assay (AID 1963593);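 note: CHO cells stably overexpressing human ADRB2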
Outline: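 CHO cells stably over-expressing ADRB2 were plated overnight at 37C, then dosed with compounds plus a stimulation mix containing 100uM IBMX and 25uM Ro-20-1724 for 0.5hr at room temperature. cAMP was measured by HTRF competition, 1hr.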

[20] = p53 small molecule agonists, cell-based qHTS assay with human liver microsomes: qHTS cell viability counter screen (AID 1963579); note: nearly all actives have a fitted effect of over 45% in size
Outline: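 Metabolically activated exposure: compounds, human liver microsomes and NADPH (0.5 mg/mL final apiece) were added to p53RE-bla cells seeded 5 h earlier, left 16 h at 37 C, and then assessed for viability by CellTiter-Glo luminescence.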

Measured: Potency

COC(=O)c1ccccc1C(=O)c1ccc(OCCN2CCCCC2)cc1
not listed: [18] | [19] | [20]
inactive: all other assays above

C=CCOCC(CC)(CO)COCC=C
not listed: [8] | [13] | [17] | [18] | [19] | [20]
inactive: all other assays above

C=CCCCCCCCC
not listed: [11] | [20]
inactive: all other assays above

CC1(C)C(=O)N(Br)C(=O)N1Cl
not listed: [8] | [20]
inactive: all other assays above

O=C(O)/C=C/c1cnc[nH]1
not listed: [12] | [14] | [19] | [20]
inactive: all other assays above

C/C(=C1\CCOC(=O)S1)N(C=O)Cc1cnc(C)nc1N
not listed: [17]
inactive: all other assays above

O=C1CC(c2ccc(Cl)cc2)CC(=O)N1
inactive: all assays above
